GSIS activator – primary screen for activators of insulin secretion dependent on glucose, INS-1E cells, GLuc reporter luminescence; INS-1E GLuc reporter insulin secretion, 2-3 h; activation, % at 16.6 µM; 370,000 compounds, 0.61% hits; AID 743287;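 active = lowest replicate activation of at least 40%, so every replicate reaches that level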;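 note: 0% = median of neutral control wells and 100% = median of IBMX positive control wells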
AF4-AF9 inh – MLL-AF4/AF9 protein interaction inhibition; inhibition, % at 10 µM; P42568; 350,000 compounds, 0.47% hits; AlphaScreen, biotin-AF4 peptide binding to FLAG-AF9;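 active = every replicate reaching a set inhibition limit, whatever the replicate mean, cut at about 25% in these data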;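 note: 0% = plate neutral control median and 100% = total signal loss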
NSD2 HMT inh – blocks human histone methyltransferase NSD2 | O96028 | 310,000 compounds, 0.54% hits | NSD2 peptide methylation, AlphaScreen, 120 min | inhibition, % at 12.5 µM; in the data active = inhibition above about 50%
Target sequence (O96028 whole entry, looked up): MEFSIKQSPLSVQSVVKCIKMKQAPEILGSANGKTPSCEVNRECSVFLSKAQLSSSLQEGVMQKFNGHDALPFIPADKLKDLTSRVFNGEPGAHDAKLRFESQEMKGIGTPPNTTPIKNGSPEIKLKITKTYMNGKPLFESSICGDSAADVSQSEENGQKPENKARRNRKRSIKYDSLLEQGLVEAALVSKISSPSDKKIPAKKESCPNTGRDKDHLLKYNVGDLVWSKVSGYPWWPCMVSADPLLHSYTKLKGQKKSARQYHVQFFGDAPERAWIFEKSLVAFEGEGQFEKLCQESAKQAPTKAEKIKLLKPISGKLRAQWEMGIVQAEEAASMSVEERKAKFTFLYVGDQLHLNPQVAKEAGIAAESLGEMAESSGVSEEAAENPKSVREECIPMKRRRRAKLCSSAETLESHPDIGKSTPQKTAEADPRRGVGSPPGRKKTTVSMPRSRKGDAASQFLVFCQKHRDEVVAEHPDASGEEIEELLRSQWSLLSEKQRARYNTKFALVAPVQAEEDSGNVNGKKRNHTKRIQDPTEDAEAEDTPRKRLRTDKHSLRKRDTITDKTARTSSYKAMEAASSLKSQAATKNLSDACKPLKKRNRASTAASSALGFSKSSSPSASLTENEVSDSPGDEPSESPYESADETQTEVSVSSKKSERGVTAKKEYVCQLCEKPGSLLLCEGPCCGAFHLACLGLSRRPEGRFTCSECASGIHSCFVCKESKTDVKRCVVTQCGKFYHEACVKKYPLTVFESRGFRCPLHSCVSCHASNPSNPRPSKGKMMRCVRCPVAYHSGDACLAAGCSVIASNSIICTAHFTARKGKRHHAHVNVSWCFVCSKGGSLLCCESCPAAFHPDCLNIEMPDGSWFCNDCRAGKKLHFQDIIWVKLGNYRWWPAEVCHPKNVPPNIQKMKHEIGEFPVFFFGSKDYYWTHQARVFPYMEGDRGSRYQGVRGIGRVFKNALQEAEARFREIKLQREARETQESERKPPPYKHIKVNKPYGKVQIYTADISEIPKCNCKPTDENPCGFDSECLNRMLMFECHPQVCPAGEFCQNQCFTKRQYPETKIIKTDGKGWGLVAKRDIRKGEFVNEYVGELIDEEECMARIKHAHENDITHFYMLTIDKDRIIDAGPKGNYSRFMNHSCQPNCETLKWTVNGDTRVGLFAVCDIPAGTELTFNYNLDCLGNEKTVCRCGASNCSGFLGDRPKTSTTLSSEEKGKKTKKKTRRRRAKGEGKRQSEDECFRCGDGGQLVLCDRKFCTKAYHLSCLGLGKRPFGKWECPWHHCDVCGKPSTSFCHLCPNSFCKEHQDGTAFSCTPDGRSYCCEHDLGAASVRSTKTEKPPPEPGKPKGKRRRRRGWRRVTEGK
Env fusion inh – HIV envelope-mediated fusion inhibition; HeLa-JRFL Env/CEM21 cell fusion, luciferase; inhibition, % at 12.3 µM; 360,000 compounds, 1.1% hits; AID 651610;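 active = mean replicate inhibition score of at least 50 and every replicate individually at or above 50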;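 note: 0% = plate neutral controls and 100% = maraviroc near 300 nM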
PGC1a acetyl inh – modulators of PGC1a acetylation; U2OS PGC1a acetylation, AlphaScreen anti-acetyl-lysine; with virally co-expressed GCN5 acetyltransferase; inhibition, % at 15.6 µM; 350,000 compounds, 0.17% hits; AID 651687;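 active = every replicate shows inhibition of at least 40%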;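 note: 0% = neutral control wells and 100% = positive control wells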
Active calls of the source: *; ? = inconclusive; . = not tested or not shown; [ ] = another dose, or the depositor's remark. The list is not random: actives were taken first. Their share in the collection is about 2.1%.

SMILES	GSIS activator	AF4-AF9 inh	NSD2 HMT inh	Env fusion inh	PGC1a acetyl inh
Cc1ccc(S(=O)(=O)Nc2ccc(O)c(Sc3ncn[nH]3)c2)cc1	7.9	-3.2	0.6	2.9	9.7
CCOc1ccc(C(=O)NC(=S)Nc2ccc(NC(=O)c3ccco3)cc2)cc1[N+](=O)[O-]	43.1*	.	15.9	-6.1	.
COc1ccc(OC)c(Nc2c3ccccc3nc3ccccc23)c1	12.2	40.4*	7.1	13.4	-6.5
Cc1cc(NC(=O)CSc2nc3c(c(=O)n2CCc2ccccc2)SC(C)C3)no1 (centres undefined)	.	3.6	.	-4.7	-0.8
Cc1nn(C2CCS(=O)(=O)C2)c(Cl)c1/C=C/C(=O)OCC(=O)c1cc(C)n(-c2ccc(F)cc2)c1C (centres undefined)	-2.5	2.3	-0.9	55.0*	11.6
Cn1c(C(=O)O)cc2c(=O)n3ccccc3nc21	7.3	5.0	.	-10.5	.
CCCCCCCCN1C(=O)[C@H](CC(=O)N2CCCCC2)C[C@@]2(C(=O)OC)CC(C)(C)CC=C12	81.3*	.	.	27.7	.
COc1ccc2c(c1)[nH]c(=O)c1sc3ccccc3c12	.	.	0.1	.	4.4
CCN1CCN(c2cc(N3CCN(C(=O)c4ccco4)CC3)c3c4c(onc24)-c2ccccc2C3=O)CC1	.	.	44.4	.	.
O=C(NCCCCc1ccccc1)c1ccccc1F	8.7	1.9	-5.6	5.4	2.8
COc1cccc(C(C)(O)c2nc(-c3ccc(S(C)(=O)=O)cc3)cs2)c1 (centres undefined)	.	-1.1	1.5	64.0*	9.5
CC1CCN(S(=O)(=O)c2cnc(Cl)c(Br)c2)CC1	10.6	27.0*	-2.5	-2.6	3.2
CCOc1ccc(Cl)cc1-c1cc(C(=O)Nc2cc(OC)c(OC)c(OC)c2)[nH]n1	.	-2.8	-4.8	5.8	-22.7
COc1cccc(C(=O)NC2CCCN(C3Cc4ccccc4C3)C2)c1OC (centres undefined)	15.4	26.1*	4.9	-3.0	-0.9
C[C@@H]1CN([C@@H](C)CO)C(=O)c2cc(NS(=O)(=O)c3ccc(Cl)cc3)ccc2O[C@@H](C)CCCCO[C@H]1CN(C)C(=O)c1ccncc1	-8.5	-5.0	.	-1.1[16.7 µM]	-2.5
COC(=O)/C(=C\Nc1cccc(Cl)c1C)c1ncc(C(F)(F)F)cc1Cl	.	.	-1.9	.	41.3*
OC(CNCCC1C=Nc2ccccc21)Cn1c2ccc(Cl)cc2c2cc(Cl)ccc21 (centres undefined)	647.4*	.	-1.1	2.5	.
O=C(OCc1nnc(-c2ccccc2)o1)C1=COCCO1	5.3	.	-1.9	.	60.9*
CCc1ccc(/C=C2\SC(=S)N(CCC(=O)NCCCN3CCOCC3)C2=O)cc1	-15.0	8.0	4.8	-25.4	.
NC(c1csc(NC(=O)Nc2cccc(Cl)c2)n1)C1CCCCC1 (centres undefined)	-6.2	?	4.3	-16.6	-5.1
CCCN(CCC)CCCNC(=S)Nc1ccc2nc(N3CCN(C)CC3)cc(C)c2c1	31.3	16.8	35.0	-9.1	-8.0
CC1(C(=O)NS(=O)(=O)c2cccc(Cl)c2)CCN1C(=O)Cc1ccsc1 (centres undefined)	-0.1	-1.5	0.7	19.4	9.2
O=C1Nc2ccccc2/C1=N/N=C/c1cccc(O)c1	-8.0	-30.9	-0.4	-54.7	-4.0
O=C(CN1CCCC1)Nc1c(C(=O)C2CC2)oc2ccccc12	18.0	9.2	0.3	-3.0	-1.2
O=C1OCCC1Sc1nc2ccccc2n1-c1ccccc1 (centres undefined)	.	.	.	.	-1.1
SMILES	GSIS activator	AF4-AF9 inh	NSD2 HMT inh	Env fusion inh	PGC1a acetyl inh
COc1ccc(C(C(=O)NC2CCCCC2)N(Cc2cccs2)C(=O)Cc2c[nH]c3ccccc23)cc1 (centres undefined)	.	.	-1.9	?	-11.9
O=C(NCCSCc1ccccc1)c1ccc(C2SCC(=O)N2Cc2ccccc2)cc1 (centres undefined)	.	.	-0.9	63.7*	-10.6
COC(=O)c1cccc(N/C=C(\[N+](=O)[O-])S(=O)(=O)c2ccccc2)c1	51.1*	-0.1	1.4	-2.2	-5.2
CCOC(=O)c1cccc(Nc2ncnc3ccc(C)cc23)c1	-14.5	.	-3.0	.	-6.9
C[C@H](CO)N1C[C@H](C)[C@H](CN(C)Cc2ccc(C(F)(F)F)cc2)OCCCC[C@H](C)Oc2ccc(NC(=O)NC3CCCCC3)cc2C1=O	-20.7	-3.1	.	72.1*[16.7 µM]	20.4
Cc1cc(=O)oc2cc(OCc3ccc(C(=O)OCC(=O)Nc4ccccc4OC(F)F)cc3)ccc12	-1.8	6.6	.	1.0	.
COc1ccc(S(=O)(=O)Nc2ccc3c(c2)CC(=O)N([C@H](C)CO)C[C@H](C)[C@H](CN(C)S(=O)(=O)c2ccc(F)cc2)O3)cc1	-5.9	.	.	91.0*[16.7 µM]	7.1
CCn1c(COc2ccc(C)cc2)nnc1SCC(=O)Nc1cc(OC)ccc1OC	.	.	0.9	58.0*	18.3
CC(=O)Nc1cc(-c2ccc(C(=O)NC3CC3)cc2)cn2c(-c3cccc(C(C)=O)c3)cnc12	-4.0	-1.8	-1.4	8.4	5.3
O=C(N/C(=C/C=C\c1ccccc1)C(=O)N1CCOCC1)c1ccc(Br)cc1	-17.7	15.2	8.8	15.2	.
NC(c1csc(NC(=O)Nc2ccccc2)n1)C1CCCCC1 (centres undefined)	4.7	8.0	3.8	57.0*	-8.1
C[C@@H]1CCCCO[C@H](CN(C)C(=O)c2ccccc2)[C@H](C)CN([C@@H](C)CO)C(=O)c2cc(NC(=O)Nc3ccc(C(F)(F)F)cc3)ccc2O1	19.6	0.2	.	30.3[16.7 µM]	16.6
CNC[C@H]1OCc2ccccc2-c2c(n(C)c3ccccc23)C(=O)N([C@H](C)CO)C[C@H]1C	5.0	-2.8	.	-16.3[16.7 µM]	7.3
COc1ccc(NC(=O)N[C@H]2CC[C@H](CCn3cc(-c4ccccc4F)nn3)O[C@@H]2CO)cc1	2.9	1.6	.	5.3[16.7 µM]	69.1*
O=C(Nc1ccc(NC(=O)c2cccs2)cc1)c1ccc2c(c1)OCO2	47.5*	3.9	.	-13.8	-9.7
CN1C(=O)c2cc(NC(=O)Cc3cccs3)ccc2OC[C@@H]2O[C@H](CC(=O)NCc3ccc(-c4ccccc4)cc3)CC[C@H]21	9.1	-12.9	.	-7.8[16.7 µM]	-4.2
COc1ccc2nc3cc(Cl)ccc3c(Nc3ccc(O)c(CN4CCN(C)CC4)c3)c2c1	-15.3	58.6*	-2.0	-29.9	0.2
Cc1noc(C)c1NC(=O)N(C)C[C@@H]1OCCCC[C@H](C)Oc2ccc(NS(=O)(=O)c3ccc(F)cc3)cc2C(=O)N([C@@H](C)CO)C[C@H]1C	5.5	-0.9	.	9.9[16.7 µM]	.
CC(C)(C)c1ccc(S(=O)(=O)/N=C2\C=C(NS(=O)(=O)c3ccccc3)C(=O)c3ccccc32)cc1	-23.7	5.6	108.4*	29.1	7.0
CCN(CC)CCCN(Cc1cc2cc3c(cc2[nH]c1=O)OCO3)C(=S)NCCOC	.	-4.0	26.7	-0.5	.
O=C(NC1CCCCC1)C(c1cccs1)N(C(=O)Cc1c[nH]c2ccccc12)c1ccc(F)cc1 (centres undefined)	.	.	0.9	87.2*	-4.9
CCCNC(=O)N1CC2(CN(Cc3cccc(OC)c3)C2)c2c([nH]c3cc(OC)ccc23)[C@@H]1CO	3.6	31.9*	.	-15.9[16.7 µM]	.
O=[N+]([O-])c1ccc(N2CCCC2)nc1	.	0.6	-5.1	-4.3	-4.0
CCOC(=O)[C@@H]1[C@H]2COc3ccc(Br)cc3[C@@H]2N2C(=O)N(c3ccc(C(F)(F)F)cc3)C(=O)[C@@]12C	-16.7	.	.	66.2*	.
COc1cccc(-c2ccc3c(c2)O[C@H](CN(C)C(=O)C2CCOCC2)[C@@H](C)CN([C@H](C)CO)S3(=O)=O)c1	-6.7	-8.3	.	.	2.4
CCCc1cc(C(=O)Nc2cc(C)nn2-c2ccccc2)no1	2.0	-2.1	.	59.5*	-8.4

Screening data as filed in PubChem BioAssay.
